Source: PubChem BioAssay (NCATS)
Several values for one entry are separate records, joined by “and”; a condition that tells them apart may be missing. Equal entries are not always repeated. Inconclusive results are not listed. Entries that show only a call come without a potency. Where a structure was tested more than once in an assay, its records may differ in their call. Activity calls are given as the source filed them. The call rests on the fitted dose curve; in most records, active means well fitted inhibition curve with a large enough effect; inconclusive means small, poorly fitted or top-dose-only effect; inactive means flat fitted curve, though single readings scatter.

Biological target: Voltage-gated inwardly rectifying potassium channel KCNH2 (Homo sapiens) (UniProt Q12809)
Test: qHTS Assay for Small Molecule Inhibitors of the Human hERG Channel Activity (AID 588834);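 further: lower thallium flux fluorescence means stronger hERG block; nearly all actives have a fitted effect of over 50% in size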
Conditions: U2OS BacMam hERG, FluxOR thallium flux fluorescence; series mostly up to 46.1 µM
Description: NIH Chemical Genomics Center [NCGC]
National Institutes of Environmental Health Sciences [NIEHS]
National Toxicology Program [NTP]
We have developed a 1536-well cell-based assay for quantitative high throughput screening (qHTS) to determine in vitro hERG channel blockage as a measure of cardio toxicity with small molecules. This particular assay uses the U2OS cell line which is derived from human osteosarcoma.
NCGC Assay Protocol Summary:
HERG assay (FluxORTM thallium flux assay) was initially developed by Invitrogen/Molecular Probes, and then miniaturized into 1536-well plate in a homogeneous format by NCGC. This assay measures the activity of potassium channel using thallium dye (FluxOR) flux as surrogate measurement for potassium into the cells with a FDSS-7000 kinetic plate reader (Hamamatsu Corp., Hamamatsu City, Japan). The hERG ion channel is transduced into mammalian cells (U2OS) using a baculovirus (Bacmam) construct harboring the hERG K+ ion channel. So far we screened LOPAC1280 library (Sigma), the NTP collection of 1408 compounds, and the NCGC Pharmaceutical Collection (NPC), in which many well defined HERG blockers are present. The rank order potencies of many of these compounds are similar to that of other HERG assays (membrane potential, Rb+ flux, patch clamp, etc). This quick and homogeneous assay is also found to be sensitive, specific, and robust.
Using the FluxORTM thallium flux assay, the activity of potassium channel using thallium dye (FluxOR) flux as surrogate measurement for potassium into the cells was measured in the U2OS cell line transduced with hERG K+ ion channel using a baculovirus (Bacmam) using Opti-MEM medium (Invitrogen) containing 2% fetal calf serum (FCS, HyCone) following loading buffer addition, compound treatment for around 10 minutes and finally adding stimulation buffer. The assay was performed in black clear Kalypsys 1536-well plates. In the screen, Astemizole was used as positive controls. Library compounds were measured for their ability to cause hERG channel blockage in the cell line, as reflected by a decrease in fluorescence intensity, in a concentration-dependent manner. […] AC50 values were determined from concentration-response data modeled with the standard Hill equation.
qHTS protocol for hERG-U2OS cellular assay
[Step] [Parameter] [Value] [Description]
1. Day 1: Replace medium in 70-80% confluent T225 flask with 2.5 mL of hERG-BacMam virus plus 12.5 mL of phosphate buffered saline (PBS) (corresponding roughly to a multiplicity of infection ratio of 100 virus particles/cell)
2. Incubation: 4 hrs @ room Temperature in Dark
3. Reagent; Remove virus; wash once with 25 ml DPBS
4. Reagent; 35 ml culture medium
5. Incubation; 37 °C overnight
6. Day2: Reagent; 3 uL; 2000 U2OS cells/well
7. Time; 4 hr; 37 °C incubation
8. Loading buffer; 1 uL; 0.7X;
9. Incubation: 1hr @ RT in Dark.
12. Time; 10min; 37 °C incubation
13. Read fluorescence Intensity on FDSS for 10 Sec with 1 sec interval
14. Reagent; 1 uL; stimulation buffer
15. Read fluorescence Intensity on FDSS for 2 min with 1 sec interval
16. Detection; Fluorescence Intensity; FDSS
Potency means the concentration at half of the fitted maximal effect.

Sequence of Voltage-gated inwardly rectifying potassium channel KCNH2 (Homo sapiens) (Q12809 whole entry, looked up): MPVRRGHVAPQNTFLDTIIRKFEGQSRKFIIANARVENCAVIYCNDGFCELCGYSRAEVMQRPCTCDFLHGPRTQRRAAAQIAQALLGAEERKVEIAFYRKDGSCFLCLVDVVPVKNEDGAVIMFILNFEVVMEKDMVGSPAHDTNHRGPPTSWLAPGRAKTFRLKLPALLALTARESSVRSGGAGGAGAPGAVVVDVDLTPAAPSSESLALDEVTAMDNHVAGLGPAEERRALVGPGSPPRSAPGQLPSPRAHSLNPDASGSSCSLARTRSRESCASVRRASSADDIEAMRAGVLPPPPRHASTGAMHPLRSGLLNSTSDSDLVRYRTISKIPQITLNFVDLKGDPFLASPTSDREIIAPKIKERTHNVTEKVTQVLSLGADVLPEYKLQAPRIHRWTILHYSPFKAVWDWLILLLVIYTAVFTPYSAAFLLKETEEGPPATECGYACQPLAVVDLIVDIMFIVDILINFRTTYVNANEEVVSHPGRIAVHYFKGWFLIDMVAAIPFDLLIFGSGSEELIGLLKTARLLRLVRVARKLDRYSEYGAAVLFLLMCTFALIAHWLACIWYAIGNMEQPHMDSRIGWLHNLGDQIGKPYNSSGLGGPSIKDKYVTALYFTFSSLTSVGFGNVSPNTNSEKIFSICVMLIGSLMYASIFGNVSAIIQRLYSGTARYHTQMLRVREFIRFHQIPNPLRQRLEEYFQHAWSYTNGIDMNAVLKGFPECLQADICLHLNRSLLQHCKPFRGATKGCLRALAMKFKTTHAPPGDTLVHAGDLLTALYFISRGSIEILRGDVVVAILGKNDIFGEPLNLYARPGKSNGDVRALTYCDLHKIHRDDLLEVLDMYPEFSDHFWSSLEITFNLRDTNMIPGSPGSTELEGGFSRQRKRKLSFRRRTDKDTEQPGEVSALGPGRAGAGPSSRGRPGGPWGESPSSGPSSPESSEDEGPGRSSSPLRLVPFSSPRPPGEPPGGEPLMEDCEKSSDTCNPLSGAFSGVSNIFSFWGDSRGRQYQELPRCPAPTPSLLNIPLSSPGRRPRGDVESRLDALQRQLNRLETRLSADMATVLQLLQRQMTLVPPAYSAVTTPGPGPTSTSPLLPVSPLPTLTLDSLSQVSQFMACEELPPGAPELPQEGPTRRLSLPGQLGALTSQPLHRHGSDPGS

| SMILES | Potency |
| --- | --- |
| CN1CCN(CC(=O)N2c3ccccc3C(=O)Nc3cccnc32)CC1 | inactive |
| COc1cc(C(=O)OCCCN2CCCN(CCCOC(=O)c3cc(OC)c(OC)c(OC)c3)CC2)cc(OC)c1OC | 10 µM (active) and inactive |
| CSc1ccc(C(=O)c2[nH]c(=O)[nH]c2C)cc1 | inactive |
| O=C(O)CN(CCOCCOCCN(CC(=O)O)CC(=O)O)CC(=O)O | inactive |
| CCc1cccc(N(C)C(N)=Nc2cccc3ccccc23)c1 | 8.91 µM (active) |
| C[N+](C)(C)CCOC(=O)CCC(=O)OCC[N+](C)(C)C | inactive |
| CC[N+](C)(C)c1cccc(O)c1 | inactive |
| NCCCNCCSP(=O)(O)O | inactive |
| Cc1nc2ccccn2c(=O)c1CCN1CCC(C(=O)c2ccc(F)cc2)CC1 | 1.12 µM (active) and 4.47 µM (active) |
| O=C(CCNNC(=O)c1ccncc1)NCc1ccccc1 | inactive |
| CC(C)COCC(CN(Cc1ccccc1)c1ccccc1)N1CCCC1 (stereo not given) | inactive |
| CCCNC(C)C(=O)Nc1ccccc1C (stereo not given) | inactive |
| CN1CCN(C2=Nc3ccccc3Oc3ccc(Cl)cc32)CC1 | 11.2 µM (active) and 10 µM (active) |
| CN=C(NC#N)NCCSCc1nc[nH]c1C | inactive |
| CCCC(C(=O)OCCN(CC)CC)(c1ccccc1)c1ccccc1 | 11.2 µM (active) and 10 µM (active) |
| C[C@]12C=CC(=O)C=C1CC[C@H]1[C@@H]3C[C@@H](O)[C@](O)(C(=O)CO)[C@@]3(C)C[C@H](O)[C@@]12F | inactive |
| Nc1nc(N)c2nc(-c3ccccc3)c(N)nc2n1 | inactive |

| SMILES | Potency |
| --- | --- |
| Nc1ncn([C@@H]2O[C@H](CO)[C@@H](O)[C@H]2O)c(=O)n1 | inactive |
| CNCCCN1c2ccccc2CCc2ccccc21 | inactive |
| CC(=O)OCC1=C(C(=O)O)N2C(=O)[C@@H](NC(=O)Cc3cccs3)[C@H]2SC1 | inactive |
| COc1ccc2c(c1OC)C(=O)O[C@@H]2[C@H]1c2c(cc3c(c2OC)OCO3)CCN1C | inactive |
| COC(=O)[C@@H](N)Cc1ccc(O)c(O)c1 | inactive |
| CN(C)CCOC(=O)COc1ccc(Cl)cc1 | inactive |
| CCCN1C[C@H](CSC)C[C@@H]2c3cccc4[nH]cc(c34)C[C@H]21 | 12.6 µM (active) and 2 µM (active) |
| CCNC(=O)N1CCN(CCCC(c2ccc(F)cc2)c2ccc(F)cc2)CC1 | 0.0562 µM (active) |
| CCCCNc1c(C(=O)OCC)c(C)nc2c1cnn2CC | inactive |
| Cc1ccc(=O)n(-c2ccccc2)c1 | inactive |
| NC(N)=N/N=C/c1c(Cl)cccc1Cl | 1.41 µM (active) |
| OCCN1CCN(CCCN2c3ccccc3C=Cc3ccccc32)CC1 | 12.6 µM (active) |
| c1cnc(N2CCN(Cc3ccc4c(c3)OCO4)CC2)nc1 | inactive |
| CNCCC(Oc1ccccc1OC)c1ccccc1 (stereo not given) | 12.6 µM (active) and 6.31 µM (active) |
| CN(C)C(=O)Oc1cccc([N+](C)(C)C)c1 | inactive |
| C[C@H](CS)C(=O)N1CCC[C@H]1C(=O)O | inactive |
| CN/C(=C\[N+](=O)[O-])NCCSCc1ccc(CN(C)C)o1 | inactive |
| Cc1nc2c([nH]1)c(=O)n(C)c(=O)n2Cc1ccco1 | inactive |
